Screens (PubChem)
TGFb inhibitor: TGF-b pathway inhibition; HepG2 CAGA-GFP TGF-b/SMAD3 reporter, GFP fluorescence, 18 h; TGF-beta stimulated, 500 pg/mL final; AID 588855; 410,000 tested, 1.2% active; Potency, µM (top dose mostly 46.1 µM), without a hit: at the top dose activity, negative = inhibition, usual class: inhibitors; also: % is scaled to controls: 0 for no effect and ±100 for the full control effect; nearly all actives have a fitted effect of over 65% in size
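Using HEPG2 CAGA-GFP reporter cells at 1000 cells/well, we pinned test compounds, stimulated with recombinant TGF-beta (500 pg/mL final) and measured total well GFP after 18 h.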
A549 viability: kills or reduces viability of A549 cells in Nrf2 counter-screen | A549 ARE-Fluc cells, CellTiter-Fluor viability, 18-24 h | Potency, µM (series often up to 46 µM), for inactives: at the top dose activity change, negative = cytotoxicity, actives largely listed as inhibitors | 390,000 tested, 0.16% active | AID 504648; also: % is scaled to controls: 0 for no effect and ±100 for the full control effect
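A549 ARE-Fluc cells in 5% FBS OPTI-MEM, 5000 cells/well, rested 2 h then exposed to compounds in concentration-response for 18-24 h at 37 °C. Viability by CellTiter-Fluor fluorescence (Ex 405/Em 525) after 30 min; luciferase luminescence (BugLite, 15 min, RT) read afterwards.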
ATXN viability: cell viability loss in ATXN counter-screen; S2 cells (HEK-293 line with an ATXN2-luciferase reporter) viability, CellTiter-Fluor protease fluorescence, 24 h; AID 651635; Potency, µM (top dose mostly 56.7 µM), usual class: cytotoxic; 400,000 tested, 0.49% active; also: nearly all actives have a fitted effect of over 40% in size
ATXN2 expr inh: ATXN2 expression inhibition; HEK-293 ATXN2-luciferase reporter, luminescence, 24 h; Potency, µM (doses to about 57 µM), inactives show top-dose activity change, negative = inhibition, usual class: inhibitors; 360,000 tested, 0.72% active; AID 1745845; also: % is scaled to controls: 0 for no effect and ±100 for the full control effect; nearly all actives have a fitted effect of over 55% in size
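ATXN2-luciferase reporter cells (luciferase flanked by upstream and downstream ATXN2 gene portions) were treated 24 h at 37 °C with compounds at up to 57 uM. SteadyGlo luminescence gave expression; GF-AFC fluorescence gave viability.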
Nrf2 inh: blocks Nrf2 signaling. A549 ARE-Fluc reporter, luciferase luminescence, 18-24 h. Potency, µM (series often up to 46 µM), for the others: at the top dose activity change, negative = inhibition, actives largely listed as inhibitors. 360,000 tested, 2.1% active; also: % is scaled to controls: 0 for no effect and ±100 for the full control effect; nearly all actives have a fitted effect of over 60% in size
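A549 ARE_Fluc cells (5000/well, 5% FBS OPTI-MEM) pre-incubated 2 h, then treated with compounds 18-24 h at 37C/5% CO2 in concentration-response. CellTiter-Fluor viability read first; BugLite luciferase luminescence after 15 min at room temperature gives Nrf2 activity.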
HepG2 viability: counter-screen for TGF-b inhibitors: cytotoxicity in HepG2 cells; HepG2 CAGA-GFP viability, ATP luminescence, 18 h; Potency, µM (doses to about 46.1 µM), without a hit: at the highest dose activity change, negative = cytotoxicity, actives largely listed as cytotoxic; 410,000 tested, 0.76% active; AID 588856
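CellTiter-Glo luminescence gave cytotoxicity after 18 hours at 37 degrees C. The cells were HepG2 CAGA-GFP in 1% FBS DMEM, stimulated with 500 pg/mL TGF-beta after compound addition. %Activity was normalised to no-cell wells (complete cell-killing) and DMSO (no toxicity), and curves were fitted and classified.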
Numbers without * were called inactive. A selection: hits, their analogues and other compounds. The true share with any hit is near 3.8%. Calls follow the shape of the dose curve; as a rule, active = well fitted curve in the direction sought with a large enough effect; inconclusive = small, poorly fitted or top-dose-only effect, or another doubt; inactive = no such curve, though single readings can be large; an effect the other way counts as inactive or inconclusive. Potency is read from the fitted curve at half-maximal effect.

Results for Cc1ccc(C)c(N2CCN(C(=O)Cc3cn(C)c4ccccc34)CC2)c1 ?
TGFb inhibitor: inconclusive; A549 viability: inconclusive; ATXN viability: inactive; ATXN2 expr inh: -15.8%; Nrf2 inh: 20.6µM*; HepG2 viability: -45.4%

How did O=C(c1ccc(Cl)cc1)N1CCN(S(=O)(=O)/C=C/c2ccccc2)CC1 do in these assays?
TGFb inhibitor: inconclusive; A549 viability: -0.9%; ATXN viability: inactive; ATXN2 expr inh: -21.5%; Nrf2 inh: inconclusive; HepG2 viability: -2.3%

How did N#Cc1ccc(Nc2nc(-c3ccc(O)cc3O)cs2)cc1C(F)(F)F do in these assays?
TGFb inhibitor: inconclusive; A549 viability: -3.5%; ATXN viability: 22.4µM*; ATXN2 expr inh: 25.1µM*; Nrf2 inh: inconclusive; HepG2 viability: -110.5%

How did O=C1C2C3C=CC(C3)C2C(=O)N1/N=C/c1cn(Cc2ccccc2)c2ccccc12 (stereo not given) do in these assays?
TGFb inhibitor: 4.47µM*; A549 viability: 5.9%; ATXN viability: inactive; ATXN2 expr inh: -23.2%; HepG2 viability: -6.5%

Results for C[C@@H]1CN[C@H](CCO)/C1=C\c1ccccc1 ?
TGFb inhibitor: 1.6%; A549 viability: 6.8%; ATXN viability: inactive; ATXN2 expr inh: -6.0%; Nrf2 inh: -16.2%; HepG2 viability: 1.5%

What do the screens show for `COC(=O)c1ccc(NS(=O)(=O)c2ccc3c(c2)n(C)c(=O)n3C)cc1`?
TGFb inhibitor: -2.0%; A549 viability: -1.0%; ATXN2 expr inh: 17.1%; Nrf2 inh: -24.5%; HepG2 viability: 2.0%

How did CC(Oc1ccccc1F)C(=O)NNC(=O)CCNC(=O)c1ccccc1Cl (stereo not given) do in these assays?
TGFb inhibitor: 9.2%; A549 viability: 8.9%; ATXN viability: inactive; ATXN2 expr inh: -0.8%; Nrf2 inh: 15.7%; HepG2 viability: 17.0%

What do the screens show for `CCCNC(=O)c1cc2c(c(-c3cccc(-c4ccc(F)cc4)c3)n1)[C@@H](CCO)N(S(=O)C(C)(C)C)C2` (stereo not given in full)?
TGFb inhibitor: 15.8µM*; ATXN viability: inconclusive; ATXN2 expr inh: inconclusive; HepG2 viability: -29.7%

Results for COc1ccc(-n2nnnc2SCC(=O)N2CCOCC2)cc1 ?
TGFb inhibitor: -1.6%; A549 viability: 1.3%; ATXN viability: inactive; ATXN2 expr inh: 4.1%; Nrf2 inh: inconclusive; HepG2 viability: 0.562µM*

What do the screens show for `COc1ccc(OC)c(-n2nnnc2SCC(=O)Nc2ccc(C(=O)N3CCCCC3)cc2)c1`?
TGFb inhibitor: -26.8%; A549 viability: -13.1%; ATXN viability: inactive; ATXN2 expr inh: -6.2%; Nrf2 inh: 18.4µM*; HepG2 viability: -9.7%

Results for Cc1ccc(S(=O)(=O)Nc2ccc3c(c2)c(C(=O)OC(C)C)c(C)n3S(=O)(=O)c2ccc(C)cc2)cc1 ?
TGFb inhibitor: -2.1%; A549 viability: 1.0%; Nrf2 inh: -19.7%; HepG2 viability: 0.1%

Results for Cc1ccc(/C=N/NC(=O)CCSc2ccccc2)cc1 ?
TGFb inhibitor: -24.3%; A549 viability: -4.2%; ATXN viability: inconclusive; Nrf2 inh: -4.4%; HepG2 viability: -12.0%

Results for O=C(CS(=O)c1ccc(C(F)(F)F)cc1[N+](=O)[O-])Oc1ccccc1 (stereo not given) ?
TGFb inhibitor: inconclusive; A549 viability: -10.2%; ATXN viability: inconclusive; ATXN2 expr inh: inconclusive; Nrf2 inh: inconclusive; HepG2 viability: 3.55µM*

What do the screens show for `CCSc1nc2ccccc2n1C(=O)/C=C\c1ccc(OC)c(OC)c1`?
TGFb inhibitor: -26.7%; A549 viability: inconclusive; ATXN viability: inconclusive; ATXN2 expr inh: 12.6µM*; Nrf2 inh: inconclusive; HepG2 viability: -3.1%

What do the screens show for `CCOC(=O)c1ccc(CN(Cc2ccc(F)cc2)S(=O)(=O)c2ccc(F)c(C(=O)Nc3cc(Cl)ccc3OC)c2)cc1`?
TGFb inhibitor: 1.7%; A549 viability: -0.7%; HepG2 viability: 6.8%

How did Oc1ccc(-c2csc(Nc3ccc4c(c3)OCO4)n2)c(O)c1 do in these assays?
TGFb inhibitor: inconclusive; A549 viability: -8.1%; ATXN viability: inconclusive; ATXN2 expr inh: 13.3%; Nrf2 inh: 18.1%; HepG2 viability: -25.7%
